Molecules are shown by their SMILES. Calls of active or inactive are those of the source. The calls were made as follows: active = hit-call score of the fitted dose curve at least 0.9, where 1 is the maximum; inactive = score below 0.9.

Read-out in the test: matrix metalloproteinase-1 (MMP1), MMP1 (gene 4312)
The test is described as follows: LTEA_HepaRG_MMP1: Life Technologies and Expression Analysis (LTEA) Assay for matrix metalloproteinase-1 (MMP1) using HepaRG (AID 2283658). The conditions noted are these: mRNA level, 48 h; actives raise or lower the signal. As to the method:
LTEA_HepaRG is a cell based, multiplexed-readout assay that uses HepaRG, a human liver cell line, with measurements taken at 48 hours after chemical dosing on a 96-well plate.LTEA_HepaRG_MMP1 is one of 102 assay component(s) measured in the LTEA HepaRG cell culture assay. It is a marker of Fibrosis.Data from the assay component LTEA_HepaRG_MMP1 was analyzed into 1 endpoint. This assay endpoint, LTEA_HepaRG_MMP1, was analyzed with bidirectional fitting relative to DMSO as the negative control and baseline of activity. Using a type of inducible reporter, measures of mRNA induction for gain or loss-of-signal activity can be used to understand regulation of transcription factor activity. To generalize the intended target to other relatable targets, this assay endpoint is annotated to the protease intended target family, where the subfamily is matrix metalloproteinase.
A total of 1060 chemcials from the ToxCast library were tested in eight-point concentration-response experiments. Cell culture and cytotoxicity assays were conducted at Thermo Fisher Scientific's Custom Services facility (Madison, WI). A single lot of human HepaRG cells (Thermo Fisher Scientific, Frederick, MD) was used for the cell culture experiments. 96-well format collagen type I coated plates of human HepaRG cells were prepared using established methods. Briefly, cryopreserved HepaRG cells were thawed, plated at a density of approximately 100,000 cells/well in HepaRG Thaw, Plate, and General Purpose media (HPRG770, Thermo Fisher Scientific), and incubated for 48 hours. 0.5% DMSO was selected as vehicle control to balance the requisite need of DMSO in HepaRG cultures to maintain differentiation (for example, baseline metabolism, proportions of hepatocytes vs. cholangiocytes), while enabling further hepatic receptor pathway activation (for example, PXR and CAR) in response to chemical exposure. 48 hours after plating, the culture medium was replaced with HepaRG Serum-Free Incudtion Media. Cells were exposed to each test chemical in duplicate and maintained in CO2 incubators for another 48 hours. Chemical plates were thawed to room temperature and 200x concentrations of treatment groups were prepared. 8-point conentration-reponse curves were made with the highest exposure at 100 uM, followed by half-log dilutions, all in 0.5% DMSO. Each test plate contained variouse controls, induction positive controls (1mM phenobarbital), cytotoxicity positive controls ([…] aflatoxin B1), vehicle controls (0.5% DMSO), and total lysis controls (0.5% DMSO). Cell morphology images were taken using an Essen IncuCyte FLR automated microscope, with six 96-well plates imaged in about 24 minutes. Images were captured and exported and JPEG files. Spent culture media was transfered to black-well plates for the LDH assay, and remaining media was sorted at -80 C for later use. Cells were treated with RLT buffer and frozen until shipped for gene expression analysis. Total RNA was isolated from the cell suspension in 75 uL of Buffer RLT (Qiagen, Germantown, MD 20874) by Quintiles/Expression Analysis (Durham, NC) using a custom isolation procedure. Total RNA from each plate well was transferred to a preamplification plate. Fluidigm's 96.96 Dynamic ArrayTM (Fluidigm, Amsterdam, the Netherlands) technology was used for gene expression analyses by quantitative reverse transcription polymerase chain reaction (qRT-PCR, performed by Quintiles/Expression Analysis, Durham, NC)89. Standard TaqManTM Assays (Applied Biosystems/ThermoFisher Scientific, Foster City, CA) were used to assess the expression of 93 genes selected based on their selectivity and sensitivity to important hepatic receptors known to be modulated by environmental chemicals; importance in human hepatocyte functionality; and hepatotoxicity. […]
On to `CCOC1Oc2ccc(OS(C)(=O)=O)cc2C1(C)C` (stereo not given), for which the call was inactive.
Consider `Cc1[nH]c(=O)n(C(C)(C)C)c(=O)c1Cl`, for which the outcome was inactive.
Consider `CCCN(CCC)c1c([N+](=O)[O-])cc(C(F)(F)F)cc1[N+](=O)[O-]`, for which the molecule was called inactive.
Regarding `ClC1C(Cl)C(Cl)C(Cl)C(Cl)C1Cl` (stereo not given), the result was inactive.
In the case of `N#Cc1c(Cl)c(Cl)c(Cl)c(C#N)c1Cl`, the AC50 was 13.3 µM (active).
Take `O=C1c2ccccc2C(=O)N1SC(Cl)(Cl)Cl`: the molecule was called inactive.
Regarding `CN1CSC(=S)N(C)C1`, the molecule was called inactive.
In the case of `CC1(C)C(C=C(Cl)Cl)C1C(=O)OC(C#N)c1ccc(F)c(Oc2ccccc2)c1` (stereo not given), the molecule was classed as inactive.
Take `CCC(C)Nc1c([N+](=O)[O-])cc(C(C)(C)C)cc1[N+](=O)[O-]` (stereo not given): the result was inactive.
Take `CCCN(CCOc1c(Cl)cc(Cl)cc1Cl)C(=O)n1ccnc1`: the AC50 is 69.2 µM (active).

Values taken from PubChem BioAssay (EPA / NIEHS).
